Bioassay records: PubChem, The Scripps Research Institute Molecular Screening Center
TTR transcr act: TTR transcription activators in neuroblastoma reporter cells, primary screen, cell-based, luminescence, SH-SY5Y, TTR promoter Gaussia luciferase. 100% = recombinant luciferase protein wells. activation, % at 16.7 µM. 92,000 compounds, 1.3% hits. AID 1117267, 2014;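 active = activation above the mean of all tested compounds plus 3 SD, cut at about 9.5% in these data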;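 also: cells exposed to compounds for one day before reading; 0% = median of all test compound wells on the plate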
HuH7 TTR inh: TTR promoter reporter inhibitors in hepatoma cells, counter-screen for TTR transcription activator project, cell-based, luminescence, HuH7 hepatoma; shares compounds with TTR transcr act; HuH7 TTR promoter-Gaussia luciferase reporter; inhibition, % at 16.7 µM; 1,100 compounds, 4% hits;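 active = average inhibition above the solvent-only control wells' mean plus 3 SD, cut at about 15% in these data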;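 also: 0% = cells with DMSO only and 100% = cells with inhibitor control FD; inhibitors lower well luminescence so higher value means more inhibition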
TTR up confirm: TTR transcription activators, retest, confirmation, cell-based, luminescence, SH-SY5Y, triplicate; AID 1117280, 2014; activation, % at 16.7 µM; 1,100 tested, under 10 active; SHSY5Y TTR promoter Gaussia luciferase; 100% = purified Lucia enzyme wells, no cells; shares compounds with TTR transcr act;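 active = mean activation above a set limit taken from the earlier primary screen, cut at about 11% in these data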;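 also: 0% = DMSO-treated cells and 100% = recombinant Lucia luciferase without cells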
* = called active by the depositor. The full list was thinned out, with hits kept by preference.

SMILES | TTR transcr act | others
COc1ccc(-c2cc(=O)oc3cc(OCC(C)=O)ccc23)cc1 | 0
Cc1cc(CN2C(=O)c3ccccc3C2=O)on1 | 15* | HuH7 TTR inh=-7;TTR up confirm=0
O=C(Cc1cccs1)N1CCN(S(=O)(=O)c2ccccc2)CC1 | 1
O=S(=O)(NCc1cc(-c2ccc(Cl)cc2)no1)c1ccc(Cl)cc1 | -1
COc1ccccc1CN[C@@H]1CC[C@@]23CCCN2C(=O)CCC[C@H]3C1 | 2
Cc1ccccc1NCC(=O)N/N=C/c1ccc[nH]1 | 16* | HuH7 TTR inh=-6;TTR up confirm=0
COc1ncnc2c1ncn2CCCNCCCN1CCCC1=O | 15* | HuH7 TTR inh=-7;TTR up confirm=1
CCOC(=O)C1CCN(C(=O)/C=C/c2ccc(OC)cc2)CC1 | 1
O=C(Cc1ccccc1)c1c[nH]c(C(=O)NCc2ccncc2)c1 | 2
CC(C)(C)OC(=O)N1CCC(N[C@@H](Cc2ccccc2)C(=O)NCC(c2ccccc2)c2ccccc2)(C(=O)NC2CCCCC2)CC1 | 2
CCCNC(=O)Cn1c(-c2ccc(F)cc2)cc(C(=O)OCC)c1C | 1
O=[N+]([O-])c1ccc(N/N=C2/CCCCC2c2ccccn2)cc1 (stereo not given) | -1
COc1ccccc1C(=O)n1ccc2ccc(-c3ccc4ccn(Cc5ccc(C#N)cc5)c4c3)cc21 | 3
CC(/C=C/c1ccccc1)=N/NC(=O)C(O)c1ccccc1 (stereo not given) | 3
CCOc1ccc(CCNC(=O)c2cc3ccsc3n2C)cc1OCC | -1
COc1n[nH]c(C(=O)Nc2cc(F)ccc2C)c1[N+](=O)[O-] | 10* | HuH7 TTR inh=-15;TTR up confirm=-1
O=C(NCc1ccccc1)c1onc(CSc2ccc(F)c(F)c2)c1C(=O)NCc1ccccc1 | -3
Cn1c(NC(=O)C2CC2)cc(=O)n(C)c1=O | 9.9* | HuH7 TTR inh=-7;TTR up confirm=0
CCCCCCCC(=O)N[C@H]1CC[C@@]23CCCN2C(=O)CCC[C@H]3[C@H]1C | 1
CC1(C)C(CO)=CC(=O)C2=C1SCC(=O)N2 | 11* | HuH7 TTR inh=-9;TTR up confirm=0
COc1ccccc1CC(NC(C)=O)C(=O)NC1CCN(C(=O)c2ccc([N+](=O)[O-])cc2)CC1 (stereo not given) | 13* | HuH7 TTR inh=-8;TTR up confirm=0
O=c1[nH]n(CCO)c(=O)c2cccnc12 | 1
O=C(NC1CCCCC1)C1c2ccccc2OCC(=O)N1CC(F)(F)F (stereo not given) | 0
Cc1ccc([C@H](C)NC(=O)C2=C(N)N(S(=O)(=O)c3ccc(C)cc3)C(C(=O)c3ccccc3)C2c2ccccc2Cl)cc1 (stereo not given in full) | 1
S=C(Nc1ccc(Cl)c(Cl)c1)Nc1nnc(-c2ccncc2)s1 | 1
SMILES | TTR transcr act | others
Cc1ccccc1Sc1ncnc2onc(C)c12 | -4
COc1ccc(C(=O)Nc2cccc([N+](=O)[O-])c2)cc1Br | 15* | HuH7 TTR inh=8;TTR up confirm=-1
c1ccc(-c2nnc(-c3ccccn3)c(-c3ccccn3)n2)nc1 | -1
CCOc1ccccc1N1CCN(C(=S)NCc2ccc(Cl)cc2)CC1 | 4
Cc1cc(C)cc(NC(=O)O[C@@H]2CC[C@@]34CCCN3C(=O)CCC[C@H]4C2)c1 | -2
C=CCn1cc(-c2cccc(Cl)c2)cc(C#N)c1=O | -3
CCOC(=O)[C@@H]1CSCCS(=O)(=O)N1C(=O)[C@H](CCSC)NC(=O)OC(C)(C)C | 4
CCOC(=O)[C@@]12CCC3=C1N(CCC3)C(=O)[C@H](CC(=O)N1CCCC1)C2 | -1
O=C(NCCc1c[nH]c2ccccc12)OCc1cn(Cc2cccc(F)c2F)nn1 | 9
CCCn1c(SCC(=O)N2CCCc3ccccc32)nnc1-c1ccccn1 | 0
CC(=O)Nc1nnc(SCC(=O)N2CCc3ccccc32)s1 | 1
C[C@H](CO)N1C[C@H](C)[C@H](CN(C)Cc2ccc(Oc3ccccc3)cc2)Oc2ccc(NC(=O)Nc3cccc4ccccc34)cc2CC1=O | -5
CCCC[C@H](C(=O)N(C)c1ccccc1)[C@@H](O)c1ccc2ccccc2c1 | -2
CC[n+]1c(C)sc2c(C)cc(C)cc21 | 26* | HuH7 TTR inh=-3;TTR up confirm=0
CC(C)(C)CC(=O)Nc1cc2c3c(c1)CC(=O)N3CCC2 | -1
Cn1cccc1C(=O)NC(=O)COC(=O)C12CC3CC(CC(O)(C3)C1)C2 | 11* | HuH7 TTR inh=-6;TTR up confirm=-1
COc1ccc(CN(C(=O)Cn2nnc3ccccc32)C(C(=O)NC(C)(C)C)c2ccco2)cc1 (stereo not given) | 9.9* | HuH7 TTR inh=-9;TTR up confirm=0
CC1(C)OC2OC(COC(=O)c3ccc([N+](=O)[O-])cc3)C3OC(C)(C)OC3C2O1 (stereo not given) | 0
Cc1ccc(C(=O)Oc2coc(CSc3ncccn3)cc2=O)cc1[N+](=O)[O-] | -1
Fc1ccccc1Cn1ccc2ccc(-c3ccc4ccn(Cc5ccccc5F)c4c3)cc21 | 0
O=C1/C(=C/c2ccncc2)CCC/C1=C\c1ccncc1 | -6
COC(=O)[C@@]12CCCCC=C1N(CCc1ccc(Cl)cc1)C(=O)[C@H]2CC(=O)NCc1cccc(C(F)(F)F)c1 | -1
CC(C)C(=O)Nc1nnc(-c2ccccc2)o1 | -1
CCOc1cccc(CNc2ccc(O)cc2)c1OCc1ccc(Cl)cc1Cl | -5
COCO[C@@H]1CC(CO)=C[C@H]2OCO[C@H]21 | 7
SMILES | TTR transcr act | others
CCOC(=O)c1cnn(-c2ccccc2)c1NC(=O)CCl | -1
CC(=O)O[C@H]1CC[C@]2(C)C3CC[C@]4(C)[C@@H]([C@H](C)/C=C/[C@H](C)C(C)C)CC[C@H]4[C@@]34C=C[C@]2(C1)N(C(=O)c1ccccc1)O4 (stereo not given in full) | -2
O=C(OCC#CCSc1nnc(-c2cccc3ccccc23)o1)c1ccccc1 | 2
O=S(=O)(N[C@@H]1CCCC[C@@H]1N1CCOCC1)c1ccc(Cl)cc1 | -1
COc1cccc(NC(=O)Cc2cccs2)c1 | -2
Cc1ccc(NC(=O)c2ncn(CCCNCC3CCCCC3)n2)cc1C | 2
O=C1c2ccccc2NC(c2ccccc2)N1CCCN1CCOCC1 (stereo not given) | -1
CCCCNS(=O)(=O)/C=C/c1ccccc1CCNC(=O)OC(C)(C)C | 9
COc1ccccc1NCc1nc2ccccc2n1C | 1
CC(=O)Nc1cccc(C(=O)N(CCc2ccccc2)Cc2ccccc2)c1 | -2
CC(C)(C)NC(=O)C(c1ccco1)N(Cc1ccc(F)cc1)C(=O)c1snc(C(N)=O)c1N (stereo not given) | 10* | HuH7 TTR inh=1;TTR up confirm=0
C=C(C)C(=O)Nc1cccc(C2=NOC3(C2)C[C@@H](C(N)=O)N(C(=O)C2(C)CC2)C3)c1 (stereo not given in full) | 5
COC(=O)[C@@]12CCCCC=C1N(CCc1ccc(Cl)cc1)C(=O)[C@H]2CC(=O)NCCC(C)C | 1
Cc1ccc(F)c(S(=O)(=O)NC(=O)C2(C)CCN2C(=O)CC2CCCCC2)c1 (stereo not given) | 3
COc1ccc(CNC(=O)C2CCCN2S(=O)(=O)c2ccc(Cl)cc2)cc1 (stereo not given) | 13* | HuH7 TTR inh=-12;TTR up confirm=0
COC(C(=O)Nc1ccccc1F)c1ccccc1 (stereo not given) | 15* | HuH7 TTR inh=-7;TTR up confirm=0
COc1cc(OC)c(C2C(C#N)=C(C)NC(C)=C2C#N)c(C(=O)O)c1 | 30* | HuH7 TTR inh=-3;TTR up confirm=1
